Source: PubChem (National Center for Advancing Translational Sciences (NCATS))
SW480 rereplic = induces DNA re-replication in SW480 colon adenocarcinoma cells. 340,000 tested, 1.8% active. SW480 DNA re-replication, Hoechst DNA content imaging, 48 h. Potency, µM (highest dose often 46.1 µM), inactives show top-dose re-replication activation, hits mostly activators; also: % of control where 0% means no effect; nearly all actives have a fitted effect of over 55% in size
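SW480 cells exposed to compounds for 48 hr at 37 C, 5% CO2, then Hoechst-stained 40 min. Nuclear DNA content imaged by fluorescence scanning (405 nm excitation, 500-530 nm emission); re-replication scored as increased high-intensity nuclei.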
KB-3-1 cytotox = KB-3-1 parental cell cytotoxicity; KB-3-1 viability, CellTiter-Glo ATP luminescence, 72 h; Potency, µM (highest dose often 46.1 µM), actives largely listed as cytotoxic; 400,000 tested, 1.4% active; AID 1347075; also: % is scaled to controls: 0 for no effect and ±100 for the full control effect; nearly all actives have a fitted effect of over 60% in size
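Cytotoxicity measured as CellTiter-Glo luminescence after 72 h at 37 C. Compound titrations were pinned onto drug-naive KB-3-1 parental adenocarcinoma cells grown in DMEM with 10% FBS, and normalized data fitted to concentration-response curves.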
HT1080 IDH1KD tx = toxicity to HT-1080 IDH1 knockdown cells (counter line); 360,000 tested, 2% active; Potency, µM (highest dose often 46.1 µM), for inactives: at the highest dose activity, negative = toxicity, hits mostly cytotoxic; HT-1080 IDH1 knockdown viability, ATP luminescence, 48 h;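 also: 0% = DMSO wells and -100% = cell-free medium wells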
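Luminescent ATP read-out (CellTiter-Glo, 10 min at room temperature) after 48 h compound exposure at 37 °C gave viability of IDH1-knockdown HT-1080 cells. Activity was normalised to DMSO and cell-free wells, then fitted as concentration-response curves.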
MCF10A rereplic = inducers of DNA re-replication in MCF 10A breast cells; MCF 10A DNA re-replication, Hoechst nuclear intensity, 48 h; 350,000 tested, 2.9% active; AID 624296; Potency, µM (doses to about 46.1 µM), for the others: top-dose activity, positive = re-replication, usual class: activators; also: % of control where 0% means no effect; nearly all actives have a fitted effect of over 50% in size
HT1080NT lethal = kills 2HG-producing HT-1080-NT fibrosarcoma cells | Potency, µM (titrated, usually from 46.1 µM), for inactives: top-dose activity, negative = less viability, hits mostly cytotoxic | HT-1080-NT fibrosarcoma viability, CellTiter-Glo ATP luminescence, 48 h | 360,000 tested, 1.6% active;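 also: NT is the 2HG producing partner of a matched IDH1 knockdown line; 0% = DMSO-treated cells and -100% = media-only wells without cells; nearly all actives have a fitted effect of over 55% in size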
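A 48-hour cytotoxicity screen used HT-1080-NT cells plated 2 hours before compound delivery. ATP-based CellTiter-Glo luminescence measured viability, normalized to DMSO and no-cell controls.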
KB-V1 cytotox = kills drug-selected multidrug resistant KB-V1 cells. AID 1347076. KB-V1 MDR cells viability, CellTiter-Glo, 72 h. 400,000 tested, 3.4% active. Potency, µM (titrated, usually from 46.1 µM), actives largely listed as cytotoxic; also: % is scaled to controls: 0 for no effect and ±100 for the full control effect; nearly all actives have a fitted effect of over 60% in size
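Readout: CellTiter-Glo luminescence, 10 min after addition. Cells: KB-V1 MDR subline, 72 h at 37 degrees C with compound. Analysis: corrected, normalized data fitted to concentration-effect curves.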
* hit, by the source's call; i = inactive; ? = inconclusive; / = not tested or not shown; [ ] = dose if it differs, or a comment. Shown are actives, neighbours in structure and some others; about 7.9% of the full set was active somewhere. Calls follow the shape of the dose curve; as a rule, active = well fitted curve in the direction sought with a large enough effect; inconclusive = small, poorly fitted or top-dose-only effect, or another doubt; inactive = no such curve, though single readings can be large; an effect the other way counts as inactive or inconclusive. Potency is read from the fitted curve at half-maximal effect.

SMILES	SW480 rereplic	KB-3-1 cytotox	HT1080 IDH1KD tx	MCF10A rereplic	HT1080NT lethal	KB-V1 cytotox
COc1cccc(OC)c1-c1nn2c(-c3cc(-c4ccccc4)n[nH]3)nnc2s1	9.2µM*	?	?	14.6µM*	?	?
CCN(CC)c1ccc(NC(=O)c2ccc(=O)[nH]c2)cc1S(=O)(=O)Nc1ccccc1OC	?	10.3µM*	?	?	?	i
O=C(Nc1ccnn1C1CCN(Cc2cccc(O)c2)CC1)C1CCCC1	-8.0%	i	-10.1%	6.8%	2.9%	i
CCOC(=O)c1c(C)[nH]c(C2=NNC(=Nc3cccc(Cl)c3)SC2)c1C	20.6µM*	/	/	6.51µM*	/	/
CCCCN(C(=O)CCCc1nc2ccccc2c(=O)[nH]1)c1c(N)n(CCCC)c(=O)[nH]c1=O	-0.6%	?	2.7%	-2.2%	8.3%	i
Oc1ccc2ccc3[nH]cnc3c2c1	-4.9%	i	2.6%	10.2%	11.2%	i
Cc1cccc(N/N=C(\C(N)=O)C2=NC(C)(C)Cc3ccccc32)c1	15.9%	16.4µM*	?	11.6µM*	?	23.1µM*
CCOC(=O)c1sc2ccccc2c1OC(=O)c1ccccc1OC	0.581µM*	i	?	?	?	i
CC(C)[Si]1(C(C)C)OCC2OC(n3cnc4c(N)ncnc43)C(N)C2O[Si](C(C)C)(C(C)C)O1 (stereo not given)	?	i	?	13µM*	-17.9%	i
c1ccc2c(c1)CC(N1CCCCC1)c1ccccc1N2 (stereo not given)	-0.4%	i	0.4%	4.5%	0.3%	i
O=C(Nc1cccc(S(=O)(=O)NC2=NCCCCC2)c1)c1cc(-c2ccco2)nc2ccccc12	?	i	-29.9%	16.4µM*	?	i
Cc1[nH]c2ccccc2c1C1=NNC(=Nc2ccc(F)cc2)SC1	?	?	-23.7%	20.6µM*	-26.4%	i
Cc1nn(C)cc1C(=O)Nc1cc(Oc2ccc(Cl)cc2)cc([N+](=O)[O-])c1	21.9%	20.6µM*	3.9%	97.4%	1.9%	?
CCCCCC(=O)N1CCCC(c2nc(-c3ccc(OC)cc3)no2)C1 (stereo not given)	0.1%	?	-7.7%	?	2.4%	?
CN(C)c1ccc(/C=C/c2ccnc3c2ccc2ccccc23)cc1	/	i	/	/	/	?
CC1CCc2c(sc3nnn(Cc4ccccc4)c(=O)c23)C1 (stereo not given)	/	i	/	/	/	i
CC1=NNC(=O)/C1=C\c1cn(-c2ccccc2)nc1-c1ccc(F)cc1	?	i	5.8µM*	4.61µM*	10.3µM*	?
CN(C)c1nc(Nc2ccc(F)cc2)nc(Oc2ccc(F)cc2)n1	4.3%	i	-17.4%	0.6%	-16.2%	i
COc1ccc(C(C[N+](=O)[O-])c2c(-c3ccccc3)cc3ccccn23)c(OC)c1 (stereo not given)	?	?	?	16.4µM*	?	?
Cn1c(-c2ccc(F)cc2)cc2onc(-c3c(F)cccc3Cl)c2c1=O	-2.2%	i	4.0%	2.31µM*	5.7%	i
CCCNC(=O)c1cn(CC)c2cc(N3CCN(C)CC3)c(F)cc2c1=O	-2.0%	i	8.6%	0.6%	7.4%	i
O=C(O)CCN1C(=O)C2C3C=CC(C3)C2C1=O (stereo not given)	-0.1%	i	2.8%	?	3.5%	i
COc1ccc(-c2nc3c(C)cc(Br)cn3c2Cc2ccsc2)cc1OC	/	i	?	/	?	i
Cc1cc(C)n2nc(SCC(=O)Nc3ccc(F)cc3[N+](=O)[O-])nc2n1	-3.3%	i	0.4%	1.5%	0.9%	20.6µM*
OCC1(CCCc2ccccc2)CCN(Cc2cnc(N3CCOCC3)s2)CC1	-3.0%	20.6µM*	-4.6%	?	-3.6%	?
SMILES	SW480 rereplic	KB-3-1 cytotox	HT1080 IDH1KD tx	MCF10A rereplic	HT1080NT lethal	KB-V1 cytotox
Cc1cc(C)cc(N2C(=O)CS(=O)(=O)C23C(=O)N(Cc2ccc(F)cc2)c2ccc(C)cc23)c1 (stereo not given)	/	i	/	/	/	?
CCCN(CCC)C(=O)CC(c1ccccc1)c1cc(C)ccc1O (stereo not given)	8.8%	i	?	?	?	?
CCOC(=O)c1cccc(NC(=O)C2CCN(S(=O)(=O)c3cccs3)CC2)c1	4.1%	?	?	16.2%	?	7.31µM*
COc1cc(OC)cc(C(=O)NC(C(=O)N2CCc3ccccc3C2)C(C)C)c1 (stereo not given)	18.4µM*	?	?	?	?	?
COC(=O)c1ccc2c(c1)C(C)(C)C(/C=C/c1ccccc1O)=[N+]2C	5.62µM*	4.47µM*	3.55µM*	7.08µM*	4.47µM*	?
Cc1ccc(C(=O)C2CCN(C(=S)NCCCOC(C)C)CC2)cc1	14.6µM*	i	-8.9%	20.6%	-9.5%	i
O=C1CC(c2cc(Br)ccc2F)c2cc3c(cc2N1)CCC3 (stereo not given)	1.16µM*	1.64µM*	1.26µM*	1.46µM*	1.78µM*	?
Cn1c(C(=O)Nc2ccc3c(c2)OCCO3)cc2sccc21	9.2%	i	-20.0%	-0.8%	-15.0%	14.6µM*
COc1ccc(-c2nc3cccc(C)n3c2NCC2CCCO2)cc1O (stereo not given)	-9.8%	i	-7.9%	9.2%	-2.9%	11.6µM*
Cc1cc(Cl)ccc1OCC(=O)NCc1ccncc1	-3.5%	i	9.8%	-7.5%	9.3%	?
O=C(CCOc1cccc(Br)c1)Nc1ccc(F)c(S(=O)(=O)N2CCOCC2)c1	11.0%	i	-23.2%	?	-16.9%	23.1µM*
CCOC(=O)C(C)NC(=O)c1c(C)oc2ncn(CC(C)C)c(=O)c12 (stereo not given)	/	i	/	/	/	i
Cc1cccc(NS(=O)(=O)c2c(C)nc3sccn3c2=O)c1C	/	i	/	/	/	?
CO/N=C(/C(=O)N[C@@H]1C(=O)N2C(C(=O)O)=C(CSc3cnns3)CS[C@H]12)c1csc(N)n1	-4.6%	/	/	0.3%	/	/
COc1ccccc1-c1cnc(C(O)c2ccc(Cl)c(Cl)c2)[nH]1 (stereo not given)	/	?	?	/	-27.2%	23.1µM*
